Seven compounds from ChEMBL document CHEMBL1961873, “Compounds: GSK PKIS; Assays: Nanosyn kinase panel” (2012) can be followed below.

The target of assay [1] is Leukocyte tyrosine kinase receptor (Homo sapiens) (UniProt P29376). Particulars: at 1 µM.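 Note: each value is the mean inhibition of LTK.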
For assay [2], the target named is Tyrosine-protein kinase Lyn (Homo sapiens) (UniProt P07948). Particulars: at 0.1 µM.
Assay [3] has the same target. Particulars: at 1 µM.
For assay [4] the target is unchanged. Particulars: at 0.1 µM. This is another data set of the same source.
Assay [5] shares this target. Particulars: at 1 µM. This is another data set of the same source.
Assay [6] concerns the target T1, Tyrosine-protein kinase Mer (Homo sapiens) (UniProt Q12866).
T1 sequence (whole entry): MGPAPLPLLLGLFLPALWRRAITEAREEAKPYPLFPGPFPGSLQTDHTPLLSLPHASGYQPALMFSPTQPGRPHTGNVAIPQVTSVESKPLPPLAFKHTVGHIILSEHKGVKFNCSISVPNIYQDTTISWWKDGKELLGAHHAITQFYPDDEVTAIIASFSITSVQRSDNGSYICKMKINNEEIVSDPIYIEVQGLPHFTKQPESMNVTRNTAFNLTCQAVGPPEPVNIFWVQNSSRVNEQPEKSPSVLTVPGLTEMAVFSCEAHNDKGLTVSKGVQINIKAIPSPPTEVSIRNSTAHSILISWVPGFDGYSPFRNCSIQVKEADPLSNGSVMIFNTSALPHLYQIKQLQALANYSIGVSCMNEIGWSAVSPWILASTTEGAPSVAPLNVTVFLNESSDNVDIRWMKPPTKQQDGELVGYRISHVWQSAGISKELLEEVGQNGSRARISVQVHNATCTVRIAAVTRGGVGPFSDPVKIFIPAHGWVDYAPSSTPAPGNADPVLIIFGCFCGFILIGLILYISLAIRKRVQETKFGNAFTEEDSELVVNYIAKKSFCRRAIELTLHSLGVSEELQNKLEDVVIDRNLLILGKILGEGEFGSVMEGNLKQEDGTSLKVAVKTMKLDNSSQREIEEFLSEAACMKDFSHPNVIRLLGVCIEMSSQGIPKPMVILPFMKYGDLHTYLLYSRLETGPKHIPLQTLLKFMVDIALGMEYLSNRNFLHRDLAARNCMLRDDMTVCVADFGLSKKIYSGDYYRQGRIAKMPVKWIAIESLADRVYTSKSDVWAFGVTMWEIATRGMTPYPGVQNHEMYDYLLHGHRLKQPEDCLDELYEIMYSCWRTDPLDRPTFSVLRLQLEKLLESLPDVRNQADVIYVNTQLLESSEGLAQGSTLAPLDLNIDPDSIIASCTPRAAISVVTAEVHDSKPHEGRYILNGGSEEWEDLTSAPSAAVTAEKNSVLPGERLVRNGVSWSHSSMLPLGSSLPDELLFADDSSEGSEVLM
Particulars: at 0.1 µM.

In assay [7] the target is T1, Tyrosine-protein kinase Mer (Homo sapiens). Particulars: at 1 µM.
The target in assay [8] is Hepatocyte growth factor receptor (Homo sapiens) (UniProt P08581). Particulars: at 0.1 µM.
Assay [9] has the same target. Particulars: at 1 µM.
The target of assay [10] is T2, Muscle, skeletal receptor tyrosine-protein kinase (Homo sapiens) (UniProt O15146).
T2 sequence (whole entry): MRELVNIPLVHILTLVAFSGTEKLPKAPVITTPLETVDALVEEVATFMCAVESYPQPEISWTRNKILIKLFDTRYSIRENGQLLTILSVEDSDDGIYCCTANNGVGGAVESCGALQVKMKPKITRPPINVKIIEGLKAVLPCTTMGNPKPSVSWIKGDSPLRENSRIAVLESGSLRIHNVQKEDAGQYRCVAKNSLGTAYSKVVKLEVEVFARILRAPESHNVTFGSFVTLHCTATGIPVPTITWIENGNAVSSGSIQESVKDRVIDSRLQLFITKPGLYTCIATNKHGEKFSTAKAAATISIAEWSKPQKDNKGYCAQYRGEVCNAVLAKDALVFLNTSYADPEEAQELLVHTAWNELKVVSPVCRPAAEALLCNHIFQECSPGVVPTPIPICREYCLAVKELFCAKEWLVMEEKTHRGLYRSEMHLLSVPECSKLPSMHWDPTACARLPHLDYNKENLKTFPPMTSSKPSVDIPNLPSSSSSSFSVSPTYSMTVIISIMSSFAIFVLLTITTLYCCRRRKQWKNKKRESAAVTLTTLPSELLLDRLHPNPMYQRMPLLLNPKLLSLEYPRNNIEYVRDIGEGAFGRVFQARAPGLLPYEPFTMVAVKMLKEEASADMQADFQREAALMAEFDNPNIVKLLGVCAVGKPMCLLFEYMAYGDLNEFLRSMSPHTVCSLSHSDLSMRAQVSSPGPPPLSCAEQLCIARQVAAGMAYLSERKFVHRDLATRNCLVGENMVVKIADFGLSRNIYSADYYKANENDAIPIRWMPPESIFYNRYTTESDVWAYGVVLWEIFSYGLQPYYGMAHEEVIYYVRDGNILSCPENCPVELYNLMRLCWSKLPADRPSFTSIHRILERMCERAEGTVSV
Particulars: at 0.1 µM.

For assay [11], the target named is T2, Muscle, skeletal receptor tyrosine-protein kinase (Homo sapiens). Particulars: at 1 µM.
Assay [12] concerns the target Platelet-derived growth factor receptor alpha (Homo sapiens) (UniProt P16234). Particulars: at 0.1 µM.
Assay [13] shares this target. Particulars: at 1 µM.
Assay [14] concerns Platelet-derived growth factor receptor alpha (Homo sapiens), P16234 [D842V]. Particulars: at 0.1 µM.
Assay [15] shares this test system. Particulars: at 1 µM.
The subject of assay [16] is Platelet-derived growth factor receptor alpha (Homo sapiens), P16234 [T674I]. Particulars: at 0.1 µM.
The test system is the same in assay [17]. Particulars: at 1 µM.
The subject of assay [18] is Platelet-derived growth factor receptor alpha (Homo sapiens), P16234 [V561D]. Particulars: at 0.1 µM.
Assay [19] shares this test system. Particulars: at 1 µM.
Assay [20] addresses Platelet-derived growth factor receptor beta (Homo sapiens) (UniProt P09619). Particulars: at 0.1 µM.

SMILES strings stand for the structures.

Sequence of Platelet-derived growth factor receptor alpha (Homo sapiens), P16234 [V561D] (P16234 whole entry V561D): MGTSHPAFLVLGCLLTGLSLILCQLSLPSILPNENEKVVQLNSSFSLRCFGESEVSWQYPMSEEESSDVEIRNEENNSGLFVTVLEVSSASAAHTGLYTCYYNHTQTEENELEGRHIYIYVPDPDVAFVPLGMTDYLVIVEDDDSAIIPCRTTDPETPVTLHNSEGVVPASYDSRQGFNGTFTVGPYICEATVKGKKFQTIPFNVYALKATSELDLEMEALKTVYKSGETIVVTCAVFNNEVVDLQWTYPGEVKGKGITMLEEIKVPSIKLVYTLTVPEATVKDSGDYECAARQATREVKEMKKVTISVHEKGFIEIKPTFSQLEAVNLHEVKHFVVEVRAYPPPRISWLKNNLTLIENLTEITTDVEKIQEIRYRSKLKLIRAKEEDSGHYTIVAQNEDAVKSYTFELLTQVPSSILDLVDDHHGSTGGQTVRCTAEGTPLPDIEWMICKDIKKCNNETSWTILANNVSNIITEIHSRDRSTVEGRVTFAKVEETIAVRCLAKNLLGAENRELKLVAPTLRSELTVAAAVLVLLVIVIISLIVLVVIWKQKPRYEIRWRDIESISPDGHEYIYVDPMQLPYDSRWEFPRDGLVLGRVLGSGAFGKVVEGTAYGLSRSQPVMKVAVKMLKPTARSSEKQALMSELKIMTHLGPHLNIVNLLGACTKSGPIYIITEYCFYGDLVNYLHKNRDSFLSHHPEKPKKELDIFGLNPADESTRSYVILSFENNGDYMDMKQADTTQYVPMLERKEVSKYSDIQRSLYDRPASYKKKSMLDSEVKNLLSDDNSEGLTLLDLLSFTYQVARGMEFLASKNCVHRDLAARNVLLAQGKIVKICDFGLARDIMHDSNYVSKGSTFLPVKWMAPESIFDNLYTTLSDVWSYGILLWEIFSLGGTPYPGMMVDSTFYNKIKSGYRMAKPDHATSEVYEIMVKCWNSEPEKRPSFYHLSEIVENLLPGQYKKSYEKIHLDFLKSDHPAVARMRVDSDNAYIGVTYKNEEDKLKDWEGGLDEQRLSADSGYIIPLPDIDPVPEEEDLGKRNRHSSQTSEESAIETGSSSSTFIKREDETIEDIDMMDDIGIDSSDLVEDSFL
Sequence of Leukocyte tyrosine kinase receptor (Homo sapiens) (P29376 whole entry): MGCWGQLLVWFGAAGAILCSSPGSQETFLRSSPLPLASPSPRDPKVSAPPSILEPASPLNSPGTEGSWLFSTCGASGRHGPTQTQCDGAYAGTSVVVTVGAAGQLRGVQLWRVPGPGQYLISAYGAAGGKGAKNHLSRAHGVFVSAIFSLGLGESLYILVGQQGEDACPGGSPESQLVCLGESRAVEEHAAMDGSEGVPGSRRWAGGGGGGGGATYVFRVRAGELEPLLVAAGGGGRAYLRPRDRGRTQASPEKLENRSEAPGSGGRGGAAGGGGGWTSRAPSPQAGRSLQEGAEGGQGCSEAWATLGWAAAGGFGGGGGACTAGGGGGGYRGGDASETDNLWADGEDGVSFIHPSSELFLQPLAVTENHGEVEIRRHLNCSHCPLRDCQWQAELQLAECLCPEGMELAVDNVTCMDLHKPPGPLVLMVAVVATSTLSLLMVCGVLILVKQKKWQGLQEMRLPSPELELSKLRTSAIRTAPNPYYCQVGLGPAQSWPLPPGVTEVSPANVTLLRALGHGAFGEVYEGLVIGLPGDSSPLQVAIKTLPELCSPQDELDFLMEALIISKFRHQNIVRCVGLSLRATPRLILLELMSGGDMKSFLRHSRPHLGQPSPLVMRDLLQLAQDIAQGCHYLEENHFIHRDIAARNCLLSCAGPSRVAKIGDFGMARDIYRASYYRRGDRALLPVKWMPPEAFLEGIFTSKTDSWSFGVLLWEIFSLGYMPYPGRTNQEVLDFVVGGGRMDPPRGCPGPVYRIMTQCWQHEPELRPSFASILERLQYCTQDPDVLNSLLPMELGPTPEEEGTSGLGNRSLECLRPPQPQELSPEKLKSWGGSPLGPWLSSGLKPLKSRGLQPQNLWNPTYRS
Sequence of Platelet-derived growth factor receptor alpha (Homo sapiens) (P16234 whole entry): as the sequence (P16234 whole entry V561D) above, with D561V counted along it
Sequence of Platelet-derived growth factor receptor beta (Homo sapiens) (P09619 whole entry): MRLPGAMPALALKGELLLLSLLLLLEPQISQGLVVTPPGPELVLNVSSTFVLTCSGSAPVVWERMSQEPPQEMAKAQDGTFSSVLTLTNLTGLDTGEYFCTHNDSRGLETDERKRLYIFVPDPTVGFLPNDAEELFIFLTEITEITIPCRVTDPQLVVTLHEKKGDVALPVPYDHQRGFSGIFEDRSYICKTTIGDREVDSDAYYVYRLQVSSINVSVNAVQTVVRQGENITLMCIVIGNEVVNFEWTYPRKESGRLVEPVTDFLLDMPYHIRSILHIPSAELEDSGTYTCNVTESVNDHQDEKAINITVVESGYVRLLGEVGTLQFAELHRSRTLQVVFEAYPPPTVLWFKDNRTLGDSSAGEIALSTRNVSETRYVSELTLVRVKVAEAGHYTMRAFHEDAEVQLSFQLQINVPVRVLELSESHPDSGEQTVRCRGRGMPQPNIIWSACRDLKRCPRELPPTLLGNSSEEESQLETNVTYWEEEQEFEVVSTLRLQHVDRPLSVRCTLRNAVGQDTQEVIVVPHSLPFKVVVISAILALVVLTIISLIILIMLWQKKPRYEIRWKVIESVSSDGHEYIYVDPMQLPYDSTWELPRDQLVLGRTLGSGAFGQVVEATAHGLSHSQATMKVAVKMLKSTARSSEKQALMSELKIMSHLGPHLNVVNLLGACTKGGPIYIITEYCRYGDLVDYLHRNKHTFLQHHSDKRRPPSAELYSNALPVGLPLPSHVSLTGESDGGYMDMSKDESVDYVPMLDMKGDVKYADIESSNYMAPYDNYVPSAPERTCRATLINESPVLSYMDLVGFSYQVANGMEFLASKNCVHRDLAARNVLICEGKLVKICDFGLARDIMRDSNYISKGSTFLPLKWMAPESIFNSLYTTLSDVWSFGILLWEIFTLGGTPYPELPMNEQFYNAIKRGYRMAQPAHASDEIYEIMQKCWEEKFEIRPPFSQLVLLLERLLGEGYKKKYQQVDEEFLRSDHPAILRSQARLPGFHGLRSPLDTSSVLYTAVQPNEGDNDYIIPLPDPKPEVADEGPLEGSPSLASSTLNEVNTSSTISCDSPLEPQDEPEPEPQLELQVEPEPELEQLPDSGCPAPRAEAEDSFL
Sequence of Tyrosine-protein kinase Lyn (Homo sapiens) (P07948 2-512 limits assumed): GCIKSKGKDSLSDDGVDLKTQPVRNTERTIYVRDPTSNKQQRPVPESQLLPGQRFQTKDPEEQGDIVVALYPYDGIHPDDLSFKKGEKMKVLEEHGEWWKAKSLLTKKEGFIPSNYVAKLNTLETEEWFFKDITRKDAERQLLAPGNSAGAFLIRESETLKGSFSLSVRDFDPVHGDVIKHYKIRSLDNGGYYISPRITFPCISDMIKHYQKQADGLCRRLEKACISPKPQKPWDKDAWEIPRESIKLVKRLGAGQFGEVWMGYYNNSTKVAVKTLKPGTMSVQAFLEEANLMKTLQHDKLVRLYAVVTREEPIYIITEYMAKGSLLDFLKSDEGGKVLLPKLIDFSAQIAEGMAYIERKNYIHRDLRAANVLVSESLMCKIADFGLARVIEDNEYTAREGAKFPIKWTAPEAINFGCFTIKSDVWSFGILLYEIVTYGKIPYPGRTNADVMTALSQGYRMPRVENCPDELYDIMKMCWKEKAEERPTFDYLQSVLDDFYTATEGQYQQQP

In general, inhibition refers to the change of the read-out against control, counted positive when it falls. In the case of `Cc1ccc2c(-c3ccnc(Nc4ccc5c(c4)OCCO5)n3)c(-c3ccc(C(F)(F)F)cc3)nn2n1`, the inhibition in assay [1] is 1.95%; in [2], 2.2%; in assay [3], 6.17%; in [4], 1.57%; in assay [5] it was 4.82%; in assay [6] it was -0.17%. In addition, the inhibition in assay [7] is 0.27%; in assay [8], 6.93%; in assay [9], 1.74%; in assay [10], -0.62%; in assay [11] it was -5.36%; in assay [12], 3.02%. Besides, the inhibition in assay [13] amounted to 9.11%; in assay [14] it was 2.16%; in assay [15], 3.64%; in [16] it was 2.93%; in assay [17] it was 2.96%; in [18] it was 1.97%. In addition, the inhibition is 4.53% in [19] and 2.08% in assay [20].

In the case of `Cc1ccc2c(c1)/C(=N/Nc1ccc(S(N)(=O)=O)cc1)C(=O)N2`, the inhibition in assay [1] was 1%; in [2], 0.12%; in [3], 4.93%; in assay [4] it was 0.75%; in assay [5], 4.77%; in assay [6], -1.4%. For the same compound, the inhibition in assay [7] amounted to 1.27%; in assay [8] it was 1.07%; in assay [9], 4.08%; in [10], 2.69%; in [11], 16.2%; in assay [12], 12.2%. Moreover, the inhibition in assay [13] was 37.7%; in assay [14] it was 2.85%; in assay [15], 13.1%; in [16], 11.5%; in assay [17], 70.2%; in assay [18], 21.8%. The figures for the inhibition in assay [19] and in assay [20] were 52.3% and 8.12%, respectively.

As to `O=S(=O)(CCOCc1ccc(-c2ccc3ncnc(Nc4ccc(OCc5cccc(F)c5)c(Cl)c4)c3c2)o1)c1ccccc1`, the inhibition is 3.13% in assay [1]; 1.13% in assay [2]; 2.54% in assay [3]; -1.61% in [4]; -0.4% in assay [5]; -1.18% in assay [6]. Besides, the inhibition was 6.22% in assay [7]; 0.79% in assay [8]; 8.46% in assay [9]; 4.67% in assay [10]; 5.38% in assay [11]; 4.21% in assay [12]. Also, the inhibition worked out at 10% in assay [13]; 0.75% in [14]; 1.61% in assay [15]; 6.02% in [16]; 8.5% in [17]; 3.15% in assay [18]. In addition, the inhibition in assay [19] is 3.68%; in assay [20] it was 2.33%.

In the case of `Nc1nccc(-c2c(-c3ccc(F)cc3)nn3cc(C(F)(F)F)ccc23)n1`, the inhibition in assay [1] is 2.62%; in assay [2], 1.67%; in [3], 2.06%; in [4] it was 1.33%; in assay [5], 2.59%; in [6], -0.89%. For the same compound, the inhibition is 0.12% in [7]; 2.79% in assay [8]; 0.01% in assay [9]; -1.22% in assay [10]; -0.61% in assay [11]; 5.02% in assay [12]. The inhibition is 5.93% in [13]; 0.17% in [14]; 0.96% in assay [15]; -0.84% in assay [16]; 1.89% in assay [17]; 1.05% in assay [18]. The inhibition in [19] came to 1.99%; in [20] it was 0.39%.

Take `O=C(Nc1ccc(Oc2ccc3[nH]c(NC(=O)c4ccco4)nc3c2)cc1)Nc1cc(C(F)(F)F)ccc1F`: the inhibition in [1] is 5.81%; in assay [2] it was 14%; in assay [3] it was 65.7%; in assay [4], 9.31%; in [5] it was 60.5%; in assay [6], 0.43%. Also, the inhibition is 14.1% in assay [7]; 3.13% in assay [8]; 42.9% in assay [9]; 49.9% in assay [10]; 83.5% in assay [11]; 68% in assay [12]. Besides, the inhibition in assay [13] is 85%; in assay [14] it was 4.64%; in [15], 31%; in assay [16], 43.8%; in assay [17], 95.8%; in [18], 73.2%. The inhibition is 95.4% in assay [19] and 12.1% in [20].

`Cc1cc(O)cc(C)c1/C=C/c1cncc(C(=O)N(C)C)c1`: the inhibition in assay [1] is 3.38%; in assay [2], 4.08%; in assay [3] it was 7.54%; in assay [4], 3.61%; in assay [5] it was 6.35%; in assay [6], 1.7%. In addition, the inhibition in assay [7] amounted to 8.23%; in assay [8] it was 1.87%; in [9], 10.9%; in [10], 8.6%; in assay [11] it was 8.5%; in [12], 11.8%. Moreover, the inhibition in assay [13] was 13.3%; in assay [14], 3.51%; in assay [15], 3.16%; in assay [16], 8.15%; in [17] it was 1.18%; in assay [18] it was 1.47%. Moreover, the inhibition in assay [19] was 5.39%; in assay [20] it was 5.76%.

On to `Nc1nccc(-c2c(-c3ccc(F)cc3)ncn2CCCN2CCOCC2)n1`, for which the inhibition in assay [1] was 2.3%; in [2] it was 5.23%; in [3], 9.61%; in [4], 2.71%; in assay [5], 5.84%; in [6], 0.72%. The inhibition in assay [7] was 2.2%; in assay [8], 3.68%; in assay [9], 5.4%; in assay [10], 0.89%; in assay [11] it was 3.99%; in [12] it was 4.62%. Besides, the inhibition in assay [13] was 14.7%; in assay [14], 1.96%; in [15], 6.03%; in [16], 6.08%; in [17], 7.81%; in [18], 3.07%. In addition, the values for the inhibition in assay [19] and in [20] were 8.56% and 3.65%, respectively.
